# Measurements from PubChem BioAssay (NCATS).
# Records with an inconclusive call do not appear. Where a call stands in place of a potency, no number is given. Active and inactive are the calls of the source. The call rests on the fitted dose curve; in most records, active means well fitted inhibition curve with a large enough effect; inconclusive means small, poorly fitted or top-dose-only effect; inactive means flat fitted curve, though single readings scatter.
# Molecular target: Calcium and integrin-binding protein 1 (Homo sapiens) (UniProt Q99828)
# Sequence (Q99828 whole entry, looked up): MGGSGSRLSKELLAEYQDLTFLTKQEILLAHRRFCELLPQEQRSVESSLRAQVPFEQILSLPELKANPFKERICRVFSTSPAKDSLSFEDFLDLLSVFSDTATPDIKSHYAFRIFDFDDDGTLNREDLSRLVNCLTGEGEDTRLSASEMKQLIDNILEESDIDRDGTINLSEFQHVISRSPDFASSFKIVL
# Test: Primary qHTS for Identification of Calcium Integrin Binding Protein 1 (CIB1) Competitor (AID 1508620)
# Settings: CIB1-GST / FITC-alphaIIb peptide fluorescence polarization; series mostly up to 114 µM
# Procedure, shortened: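 Fluorescence polarization competition: GST-tagged CIB1 (1 uM final) preincubated with compound 15 min at room temperature, then FITC-labelled alphaIIb peptide (100 nM final) added. After 15 min at room temperature, polarization read at Ex 480/Em 540.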
# Potency means the concentration at half of the fitted maximal effect.
row,Compound,Potency
1,C[C@@H]1O[C@@H](O[C@H]2[C@H](O[C@H]3CC[C@@]4(C)C(CC[C@]5(C)C4C=C[C@]46OC[C@@]7(CCC(C)(C)C[C@H]74)[C@@H](O[C@@H]4O[C@@H](C)[C@H](O)[C@@H](O)[C@H]4O)C[C@]65C)[C@]3(C)CO)O[C@H](CO)[C@@H](O)[C@@H]2O[C@@H]2O[C@H](CO)[C@@H](O)[C@H](O)[C@H]2O)[C@H](O)[C@H](O)[C@H]1O (stereo partly drawn),inactive
2,CCCCC1CCN(CCCN2C(=O)CCc3ccccc32)CC1,inactive
3,O=C(NCCCNC(=O)c1ccc[nH]c1=O)c1cc(-c2ccccc2)on1,inactive
4,C=C(COC(=O)C(O)C(O)CN)C12OC1C1(C)C(=CC2=O)C(O)C(O)CC1C (stereo not drawn),inactive
5,COc1ccc2nc3n[nH]c(C)c3c(NCCOCCO)c2c1,50.1 µM (active)
6,CCn1nc(C2CCN(C(=O)CCO)CC2)nc1-c1cnc(N)c(-c2nnc(C(C)(C)C)o2)n1,inactive
7,Cc1cc2sc(NC(=O)Cc3ccccc3)nc2cc1Cl,inactive
8,CC(=O)OC1CC2(C)C(CCC(C)C23Cc2c(O)cc(CO)c(C=O)c2O3)C(C)(C)C1O (stereo not drawn),inactive
9,Cc1cc(F)c(C(=O)Nc2cccc(-c3nncn3C(C)C)n2)cc1-n1cnc(C2CC2)c1,inactive
10,Cc1[nH]c2ccccc2c1CCNC(=O)c1cccs1,inactive
11,CCOC(=O)N1CCC(CN(Cc2ccc(Cl)cc2)Cc2ccc([N+](=O)[O-])s2)C1 (stereo not drawn),inactive
12,COc1cc2c(c(OC)c1CC=C(C)C)C[C@H](c1ccc(O)c(CC=C(C)C)c1O)CO2,inactive
13,CNC1CN(c2ccc3c(=O)c(C(=O)O)cn(-c4nccs4)c3n2)CC1OC (stereo not drawn),inactive
14,CCNC1(C(N)=O)CN(c2nc(C)nc3c(-c4ccc(Cl)cc4)c(-c4ccccc4Cl)nn23)C1,inactive
15,CO[C@H]1O[C@@H]2O[C@@]3(C)CCC4[C@H](C)CCC([C@H]1C)[C@]42OO3 (stereo partly drawn),inactive
16,C/C1=C\CCC2=CC(OC2=O)C(C)(C)/C=C/C1=O (stereo not drawn),inactive
17,Cc1ccc(C2(C(=O)N3CCC(n4nc(-c5ccccc5)oc4=O)CC3)CC2)cc1,inactive
18,O=C(O)c1cc(N(Cc2ccc(C3CCCCC3)cc2)C(=O)c2ccc(Oc3ccccc3)cc2)ccc1O,inactive
19,COC(=O)CC(O)CC(O)/C=C/c1c(C)ccc2c1C(OC(C)=O)CC(C)C2 (stereo not drawn),inactive
20,COc1cc(N2CCC(O)CC2)ccc1Nc1nc(Nc2ccccc2S(=O)(=O)C(C)C)c2[nH]cnc2n1,inactive
21,COc1ccc(C[C@H]2COC(=O)[C@@H]2Cc2ccc(O[C@@H]3O[C@H](CO)[C@@H](O)[C@H](O)[C@H]3O)c(OC)c2)cc1OC,inactive
22,Cc1cc(N2CCN(C(=O)Oc3ccc(-c4ccccc4)cn3)CC2)c2ccccc2n1,inactive
23,CC(C)n1c(=O)c(C(=O)NC2CC3CCC(C2)N3C[C@@H](O)CN(C)S(C)(=O)=O)cc2ccccc21 (stereo partly drawn),inactive
24,C/C=C(\C)[C@@H]1C(C)=C[C@@H]2[C@H]([C@@H]1/C=C/C=C/C(=O)O)[C@@H](C)CC[C@@H]2O,inactive
25,C=C1CC2OC(=O)C(COC)C2C(OC(=O)/C(C)=C\C)CC2(C)OC1=CC2=O (stereo not drawn),inactive
26,CC(=O)c1c(C)cc2cccc(O)c2c1O[C@@H]1O[C@H](CO)[C@@H](O)[C@H](O)[C@H]1O,inactive
27,COc1cc(C#N)ccc1S(=O)(=O)Nc1ccc2c(c1)cc(C)c(=O)n2C,inactive
28,CC(C)c1noc(C2CCN(c3ncnc(Nc4ccc(S(C)(=O)=O)cc4F)c3[N+](=O)[O-])CC2)n1,inactive
